Assay [1] has as its target Nuclear receptor subfamily 1 group I member 3 (Homo sapiens) (UniProt Q14994). Briefly: ATG_CAR_TRANS: Attagene TRANS-FACTORIAL HepG2 Assay for human Constitutive Androstane Receptor (CAR) (AID 2282969).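 Also: activators raise reporter mRNA above DMSO so AC50 marks induction.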 The conditions noted are these: HepG2 Attagene TRANS-FACTORIAL CAR reporter. In short, it runs like this:
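Readout is reporter mRNA induction, quantified by fluorescent primer extension and capillary electrophoresis after RT-PCR. Cells were HepG2 transiently carrying chimeric NR-Gal4 constructs with GAL4-UAS reporters, treated for 24 h; activity scored upward from DMSO.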

Assay [2] addresses Estrogen receptor (Homo sapiens) (UniProt P03372). Briefly: ATG_ERa_TRANS: Attagene TRANS-FACTORIAL HepG2 Assay for human Estrogen Receptor alpha (ERa) (AID 2282970). The conditions noted are these: HepG2 Attagene TRANS ERa GAL4 reporter, mRNA. In short, it runs like this:
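HepG2 cells transiently transfected with multiplexed GAL4-UAS reporter units; ERa activity read via exogenous chimeric NR-Gal4 protein. After 24 hour compound exposure, reporter mRNA measured by RT-PCR with 6-FAM labelling and capillary electrophoresis; gain-of-signal fitted relative to DMSO.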

Assay [3] has as its target X-box-binding protein 1 (Homo sapiens) (UniProt P17861). The experiment in a line: ATG_Xbp1_CIS: Attagene CIS-FACTORIAL HepG2 Assay for human X-box Binding Protein 1 (XBP1) (AID 2282972; active = hit-call score of the fitted dose curve at least 0.9, where 1 is the maximum; inactive = score below 0.9). Particulars: HepG2 XBP1 cis-element reporter, Attagene multiplex; actives raise or lower the signal. Put shortly: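 HepG2 cells transiently transfected with multiple cis-element reporter units report endogenous TF activity; 24 h exposure, then reporter mRNA measured by RT-PCR, 6-FAM labelling, HpaI digestion and capillary electrophoresis. Bidirectional fitting versus DMSO.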

In assay [4] the target is Androgen receptor (Homo sapiens) (UniProt P10275). Briefly: ATG_AR_TRANS: Attagene TRANS-FACTORIAL HepG2 Assay for human Androgen Receptor (AR) (AID 2282973). The conditions noted are these: HepG2 Attagene TRANS-FACTORIAL AR reporter transcription. In short, it runs like this:
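HepG2 cells transiently transfected with multiplexed GAL4-UAS reporter units and chimeric NR-Gal4 fusion; 24 h compound exposure. Reporter mRNA measured by RT-PCR, 6-FAM labelling, HpaI digestion and capillary electrophoresis; gain-of-signal fitted relative to DMSO baseline.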

A short description of assay [5]: ATG_M_19_TRANS: Attagene TRANS-FACTORIAL HepG2 Assay for M19 Transcription Factor (Internal Marker) (AID 2282974). Particulars: HepG2 Attagene TRANS-FACTORIAL M19 internal marker reporter. In short, it runs like this:
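Fluorescence of 6-FAM-labelled reporter cDNA fragments, separated by capillary electrophoresis, served as the readout. These derived from HepG2 cells carrying transfected GAL4-UAS reporter units after 24 h dosing, with DMSO as negative control.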

Assay [6] has as its target Bile acid receptor (Homo sapiens) (UniProt Q96RI1). The experiment in a line: ATG_FXR_TRANS: Attagene TRANS-FACTORIAL HepG2 Assay for Farnesoid X Receptor (FXR) (AID 2282979).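 Also: hits raise reporter mRNA above DMSO so AC50 marks FXR activation.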 The conditions noted are these: HepG2 Attagene TRANS FXR-GAL4 reporter transcription. Put shortly:
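HepG2 cells transiently transfected with reporter constructs in which a chimeric FXR-GAL4 protein drives a GAL4-UAS reporter; 24 h compound exposure. Reporter mRNA measured by RT-PCR, FAM labelling, HpaI digestion and capillary electrophoresis; gain-of-signal versus DMSO.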

For assay [7], the target named is Oxysterols receptor LXR-alpha (Homo sapiens) (UniProt Q13133). Briefly: ATG_LXRa_TRANS: Attagene TRANS-FACTORIAL HepG2 Assay for human Liver X Receptor alpha (LXRa) (AID 2282980). Particulars: HepG2 Attagene TRANS reporter, LXRa transactivation. In short, it runs like this: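 HepG2 cells were transiently transfected with multiplexed reporter units driven by chimeric LXRa–GAL4 fusion proteins, then dosed for 24 h. Reporter mRNA was quantified by RT-PCR, fluorescent labelling and capillary electrophoresis; gain of signal fitted against DMSO baseline.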

The target of assay [8] is Transcriptional activator Myb (Homo sapiens) (UniProt P10242). The experiment in a line: ATG_Myb_CIS: Attagene CIS-FACTORIAL HepG2 Assay for human Myeloblastosis (Myb) Proto-Oncogene Transcription Factor (AID 2282986; active = hit-call score of the fitted dose curve at least 0.9, where 1 is the maximum; inactive = score below 0.9). The conditions noted are these: HepG2 Attagene CIS-FACTORIAL Myb reporter transcription; actives raise or lower the signal. In short, it runs like this: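 Reporter transcript levels, quantified by fluorescent RT-PCR and capillary electrophoresis, serve as the read-out. Transfected HepG2 cells carrying cis-promoter reporter units are dosed for 24 hours, and curves are fitted bidirectionally against DMSO controls.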

Assay [9] deals with Nuclear respiratory factor 1 (Homo sapiens) (UniProt Q16656). Briefly: ATG_NRF1_CIS: Attagene CIS-FACTORIAL HepG2 Assay for human Nuclear Respiratory Factor 1 (NRF1) Orphan Gene (AID 2282987; active = hit-call score of the fitted dose curve at least 0.9, where 1 is the maximum; inactive = score below 0.9). The conditions noted are these: HepG2 NRF1 cis-element reporter, Attagene multiplex; actives raise or lower the signal. Put shortly:
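Multiplexed cis-reporter assay, HepG2 cells, 24 h treatment. Total RNA → oligo(dT) RT → PCR with reporter-specific primers → 6-FAM primer extension → HpaI cut → CE. Bidirectional fit vs DMSO.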

A short description of assay [10]: ATG_NFI_CIS: Attagene CIS-FACTORIAL HepG2 Assay for human Nuclear Factor I (NFI) (AID 2282989; active = hit-call score of the fitted dose curve at least 0.9, where 1 is the maximum; inactive = score below 0.9). The conditions noted are these: HepG2 cis-regulatory reporter, NFI response element transcription; actives raise or lower the signal. Put shortly:
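Reporter transcripts were measured by RT-PCR with fluorescent primer extension and capillary electrophoresis 24 h post-treatment. HepG2 cells carried transiently transfected cis-regulated reporter constructs reporting endogenous factor activity; gain or loss fitted against DMSO baseline.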

Assay [11] has as its target Myc proto-oncogene protein (Homo sapiens) (UniProt P01106). The experiment in a line: ATG_Myc_CIS: Attagene CIS-FACTORIAL HepG2 Assay for human Myelocytomatosis (Myc) Proto-Oncogene Transcription Factor (AID 2282990; active = hit-call score of the fitted dose curve at least 0.9, where 1 is the maximum; inactive = score below 0.9). Particulars: HepG2, Attagene cis-reporter transcription factor activity; actives raise or lower the signal. Put shortly:
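HepG2, transient MRTU transfection (cis promoters, endogenous TFs); 24 h dosing; TriZol RNA → oligo(dT) RT → PCR → 6-FAM primer extension → HpaI cut → CE. Bidirectional fit vs DMSO.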

Assay [12] addresses Steroid hormone receptor ERR1 (Homo sapiens) (UniProt P11474). Briefly: ATG_ERRa_TRANS: Attagene TRANS-FACTORIAL HepG2 Assay for human Estrogen-Related Receptor alpha (ERRa) (AID 2282971). Particulars: HepG2 Attagene TRANS reporter, ERRa transactivation. In short, it runs like this:
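HepG2 cells transiently transfected with multiplexed GAL4-UAS reporter units reading chimeric ERRa-Gal4 activity; 24 h compound exposure. Reporter mRNA measured by RT-PCR, 6-FAM labelling, HpaI digest and capillary electrophoresis; gain of signal fitted versus DMSO baseline.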

Assay [13] has as its target Glucocorticoid receptor (Homo sapiens) (UniProt P04150). Briefly: ATG_GR_TRANS: Attagene TRANS-FACTORIAL HepG2 Assay for human Glucocorticoid Receptor (GR) (AID 2282978).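 Also: activators score as hits since higher reporter transcript over DMSO is fitted.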 The conditions noted are these: HepG2 Attagene TRANS GR reporter, mRNA transcription. In short, it runs like this: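 Fluorescent capillary-electrophoresis quantitation of reporter mRNA is the readout, taken 24 h after dosing human HepG2 cells carrying transiently transfected GAL4-UAS reporter units activated by chimeric NR-GAL4 fusions; activity scored as induction over DMSO.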

In assay [14] the target is Oxysterols receptor LXR-beta (Homo sapiens) (UniProt P55055). Briefly: ATG_LXRb_TRANS: Attagene TRANS-FACTORIAL HepG2 Assay for human Liver X Receptor beta (LXRb) (AID 2282981). Particulars: HepG2 Attagene TRANS GAL4-LXRb reporter, mRNA. Put shortly:
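Transient transfection HepG2 (multiplexed RTUs, GAL4-UAS); NR-Gal4 chimera; 24 h exposure; RNA → RT-PCR → 6-FAM primer extension → HpaI → CE; increase vs DMSO.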

A short description of assay [15]: ATG_M_32_TRANS: Attagene TRANS-FACTORIAL HepG2 Assay for M32 Transcription Factor (Internal Marker) (AID 2282984). The conditions noted are these: HepG2 Attagene TRANS M32 internal marker reporter. In short, it runs like this: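 Measures reporter mRNA induction in human HepG2 liver cells after 24 h chemical treatment. Transcripts from transiently transfected GAL4-UAS reporter units are amplified, fluorescently labelled and sized by capillary electrophoresis; gain of signal relative to DMSO.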

Assay [16] in a line: ATG_GAL4_TRANS: Attagene TRANS-FACTORIAL HepG2 Assay for GAL4 (Internal Marker) (AID 2282976). Particulars: HepG2 Attagene TRANS GAL4 internal marker reporter. In short, it runs like this: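 HepG2 cells transiently transfected with multiplexed GAL4-UAS reporter constructs were dosed for 24 h. Reporter mRNA was measured by RT-PCR, 6-FAM primer extension, HpaI digestion and capillary electrophoresis, and gain of signal was fitted relative to DMSO.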

The target in assay [17] is Hepatocyte nuclear factor 4-alpha (Homo sapiens) (UniProt P41235). The experiment in a line: ATG_HNF4a_TRANS: Attagene TRANS-FACTORIAL HepG2 Assay for human Hepatocyte Nuclear Factor 4 alpha (HNF4a) (AID 2282982). Particulars: HepG2 HNF4a transactivation reporter, mRNA readout. Put shortly:
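Readout is fluorescent reporter-transcript fragments resolved by capillary electrophoresis after RT-PCR from HepG2 cells dosed for 24 h. Cells carried transfected GAL4-UAS reporter constructs measuring exogenous NR-GAL4 chimera activity; DMSO served as baseline.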

Assay [18] in a line: ATG_M_06_TRANS: Attagene TRANS-FACTORIAL HepG2 Assay for M06 Transcription Factor (Internal Marker) (AID 2282983). The conditions noted are these: HepG2 Attagene TRANS M06 internal marker reporter. In short, it runs like this:
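HepG2 cells transiently transfected with multiplexed GAL4-UAS reporter transcription units; after 24 h compound exposure, reporter mRNA measured by RT-PCR, FAM-labelled primer extension, HpaI digestion and capillary electrophoresis. Gain-of-signal fitted versus DMSO baseline; background control readout.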

In assay [19] the target is Nuclear receptor subfamily 4 group A member 2 (Homo sapiens) (UniProt P43354). Briefly: ATG_NURR1_TRANS: Attagene TRANS-FACTORIAL HepG2 Assay for human Nuclear Receptor Related Protein 1 (NURR1) (AID 2282985). Particulars: HepG2 Attagene TRANS reporter, mRNA readout. Put shortly: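 Transient transfection of HepG2, human liver cells, with multiple GAL4-UAS reporter transcription units. Cells dosed 24 h, RNA isolated, reverse-transcribed, PCR-amplified, FAM-labelled, HpaI-digested, sized by capillary electrophoresis. DMSO served as negative control.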

The source of these data is PubChem BioAssay (EPA / NIEHS).

What is called AC50 is the concentration giving half of the maximal activity seen.

Inconclusive results are not listed. The source made the active and inactive calls. The calls were made as follows, unless noted: active = hit-call score of the fitted dose curve at least 0.9, where 1 is the maximum; inconclusive = response in the unintended direction; inactive = score below 0.9.

Chain of Myc proto-oncogene protein (Homo sapiens) (P01106 whole entry, looked up): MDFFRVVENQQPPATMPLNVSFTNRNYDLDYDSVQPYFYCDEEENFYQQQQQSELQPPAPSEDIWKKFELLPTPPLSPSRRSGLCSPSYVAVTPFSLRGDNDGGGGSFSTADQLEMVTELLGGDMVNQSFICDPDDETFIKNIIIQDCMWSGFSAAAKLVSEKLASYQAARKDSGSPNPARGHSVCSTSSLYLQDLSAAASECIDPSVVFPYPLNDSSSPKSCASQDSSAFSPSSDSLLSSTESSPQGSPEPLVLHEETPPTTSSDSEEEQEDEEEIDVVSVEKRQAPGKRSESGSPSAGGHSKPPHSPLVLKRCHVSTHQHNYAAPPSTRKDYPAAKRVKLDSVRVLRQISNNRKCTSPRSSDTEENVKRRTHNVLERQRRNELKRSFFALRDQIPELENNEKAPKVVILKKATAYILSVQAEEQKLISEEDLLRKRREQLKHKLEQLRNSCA
Chain of Nuclear respiratory factor 1 (Homo sapiens) (Q16656 whole entry, looked up): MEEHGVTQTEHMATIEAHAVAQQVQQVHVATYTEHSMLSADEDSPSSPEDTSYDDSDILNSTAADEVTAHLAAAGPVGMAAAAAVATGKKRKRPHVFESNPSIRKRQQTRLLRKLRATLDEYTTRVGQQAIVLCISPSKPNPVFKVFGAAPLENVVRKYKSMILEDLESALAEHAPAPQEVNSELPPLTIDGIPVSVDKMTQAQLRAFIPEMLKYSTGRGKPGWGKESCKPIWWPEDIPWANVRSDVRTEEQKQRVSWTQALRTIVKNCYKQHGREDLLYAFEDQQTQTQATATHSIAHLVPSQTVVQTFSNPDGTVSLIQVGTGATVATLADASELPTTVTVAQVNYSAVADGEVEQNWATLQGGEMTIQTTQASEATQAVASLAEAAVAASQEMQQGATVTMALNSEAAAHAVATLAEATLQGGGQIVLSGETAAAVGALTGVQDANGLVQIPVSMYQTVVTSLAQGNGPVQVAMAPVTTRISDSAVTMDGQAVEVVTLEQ
Chain of Oxysterols receptor LXR-beta (Homo sapiens) (P55055 whole entry, looked up, the tested form may be a part): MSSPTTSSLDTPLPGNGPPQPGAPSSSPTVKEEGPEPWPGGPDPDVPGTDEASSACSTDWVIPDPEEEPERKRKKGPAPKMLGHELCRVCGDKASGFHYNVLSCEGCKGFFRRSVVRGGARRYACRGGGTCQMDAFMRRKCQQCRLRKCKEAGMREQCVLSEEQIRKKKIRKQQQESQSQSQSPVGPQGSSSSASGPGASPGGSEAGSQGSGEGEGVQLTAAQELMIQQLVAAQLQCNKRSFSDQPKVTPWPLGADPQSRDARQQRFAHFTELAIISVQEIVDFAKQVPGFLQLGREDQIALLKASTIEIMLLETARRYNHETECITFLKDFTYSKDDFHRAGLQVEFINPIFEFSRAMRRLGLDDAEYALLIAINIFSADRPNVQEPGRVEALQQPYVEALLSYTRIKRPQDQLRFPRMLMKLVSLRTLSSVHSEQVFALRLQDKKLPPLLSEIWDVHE
Chain of Nuclear receptor subfamily 1 group I member 3 (Homo sapiens) (Q14994 whole entry, looked up, the tested form may be a part): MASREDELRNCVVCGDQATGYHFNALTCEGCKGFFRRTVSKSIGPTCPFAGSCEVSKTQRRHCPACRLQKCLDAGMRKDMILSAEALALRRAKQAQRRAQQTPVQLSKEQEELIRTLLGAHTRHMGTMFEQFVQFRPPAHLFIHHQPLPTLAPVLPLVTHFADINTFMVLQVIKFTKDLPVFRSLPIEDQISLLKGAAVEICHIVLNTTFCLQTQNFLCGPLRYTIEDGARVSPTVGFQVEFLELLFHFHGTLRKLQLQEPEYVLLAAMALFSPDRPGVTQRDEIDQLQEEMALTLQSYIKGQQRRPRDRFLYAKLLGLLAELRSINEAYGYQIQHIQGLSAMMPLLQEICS
Chain of X-box-binding protein 1 (Homo sapiens) (P17861 whole entry, looked up): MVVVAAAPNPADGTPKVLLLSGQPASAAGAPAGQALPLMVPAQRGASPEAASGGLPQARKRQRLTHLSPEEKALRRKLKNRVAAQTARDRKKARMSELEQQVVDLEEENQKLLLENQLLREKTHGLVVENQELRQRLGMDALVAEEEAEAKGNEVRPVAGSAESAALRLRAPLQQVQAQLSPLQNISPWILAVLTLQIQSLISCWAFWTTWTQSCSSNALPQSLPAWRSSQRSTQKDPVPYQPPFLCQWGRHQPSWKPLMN
Chain of Bile acid receptor (Homo sapiens) (Q96RI1 whole entry, looked up, the tested form may be a part): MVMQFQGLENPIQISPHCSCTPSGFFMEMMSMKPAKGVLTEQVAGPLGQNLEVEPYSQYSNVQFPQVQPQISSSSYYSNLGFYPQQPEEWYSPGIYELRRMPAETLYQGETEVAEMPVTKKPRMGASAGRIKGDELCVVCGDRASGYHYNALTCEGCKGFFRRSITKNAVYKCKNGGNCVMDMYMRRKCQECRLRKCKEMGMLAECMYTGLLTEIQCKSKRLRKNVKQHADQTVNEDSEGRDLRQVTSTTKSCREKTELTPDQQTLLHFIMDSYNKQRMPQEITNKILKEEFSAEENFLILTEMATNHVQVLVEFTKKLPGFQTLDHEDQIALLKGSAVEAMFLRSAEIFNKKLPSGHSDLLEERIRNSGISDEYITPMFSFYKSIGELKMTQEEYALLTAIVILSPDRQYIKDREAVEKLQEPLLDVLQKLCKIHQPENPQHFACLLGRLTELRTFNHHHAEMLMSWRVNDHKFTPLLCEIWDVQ
Chain of Oxysterols receptor LXR-alpha (Homo sapiens) (Q13133 whole entry, looked up, the tested form may be a part): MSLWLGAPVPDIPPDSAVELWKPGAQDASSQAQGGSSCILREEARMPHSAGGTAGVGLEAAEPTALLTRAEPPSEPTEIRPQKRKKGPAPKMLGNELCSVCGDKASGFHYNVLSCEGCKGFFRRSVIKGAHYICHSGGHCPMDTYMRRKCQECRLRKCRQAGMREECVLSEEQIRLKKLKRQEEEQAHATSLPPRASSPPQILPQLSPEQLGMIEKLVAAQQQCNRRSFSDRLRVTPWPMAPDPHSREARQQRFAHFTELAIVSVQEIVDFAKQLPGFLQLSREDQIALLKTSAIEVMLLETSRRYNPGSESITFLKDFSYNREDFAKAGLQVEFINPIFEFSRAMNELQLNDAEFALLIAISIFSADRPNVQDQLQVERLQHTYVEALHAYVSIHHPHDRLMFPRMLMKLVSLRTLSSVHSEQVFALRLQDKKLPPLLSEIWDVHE
Chain of Estrogen receptor (Homo sapiens) (P03372 whole entry, looked up, the tested form may be a part): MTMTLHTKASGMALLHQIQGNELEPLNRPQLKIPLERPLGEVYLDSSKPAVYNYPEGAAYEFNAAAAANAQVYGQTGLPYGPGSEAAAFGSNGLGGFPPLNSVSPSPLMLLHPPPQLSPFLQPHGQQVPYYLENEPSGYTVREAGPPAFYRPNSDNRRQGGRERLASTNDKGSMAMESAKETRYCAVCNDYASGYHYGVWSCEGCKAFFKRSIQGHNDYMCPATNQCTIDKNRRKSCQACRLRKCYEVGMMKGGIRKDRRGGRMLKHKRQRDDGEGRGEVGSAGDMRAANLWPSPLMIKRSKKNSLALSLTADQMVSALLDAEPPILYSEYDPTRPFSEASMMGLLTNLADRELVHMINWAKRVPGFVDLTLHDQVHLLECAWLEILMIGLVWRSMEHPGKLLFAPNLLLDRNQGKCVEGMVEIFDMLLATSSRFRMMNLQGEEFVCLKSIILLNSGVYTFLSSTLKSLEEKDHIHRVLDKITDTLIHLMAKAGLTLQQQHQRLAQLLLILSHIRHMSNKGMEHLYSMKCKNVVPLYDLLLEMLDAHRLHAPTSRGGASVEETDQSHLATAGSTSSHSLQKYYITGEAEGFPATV
Chain of Transcriptional activator Myb (Homo sapiens) (P10242 whole entry, looked up): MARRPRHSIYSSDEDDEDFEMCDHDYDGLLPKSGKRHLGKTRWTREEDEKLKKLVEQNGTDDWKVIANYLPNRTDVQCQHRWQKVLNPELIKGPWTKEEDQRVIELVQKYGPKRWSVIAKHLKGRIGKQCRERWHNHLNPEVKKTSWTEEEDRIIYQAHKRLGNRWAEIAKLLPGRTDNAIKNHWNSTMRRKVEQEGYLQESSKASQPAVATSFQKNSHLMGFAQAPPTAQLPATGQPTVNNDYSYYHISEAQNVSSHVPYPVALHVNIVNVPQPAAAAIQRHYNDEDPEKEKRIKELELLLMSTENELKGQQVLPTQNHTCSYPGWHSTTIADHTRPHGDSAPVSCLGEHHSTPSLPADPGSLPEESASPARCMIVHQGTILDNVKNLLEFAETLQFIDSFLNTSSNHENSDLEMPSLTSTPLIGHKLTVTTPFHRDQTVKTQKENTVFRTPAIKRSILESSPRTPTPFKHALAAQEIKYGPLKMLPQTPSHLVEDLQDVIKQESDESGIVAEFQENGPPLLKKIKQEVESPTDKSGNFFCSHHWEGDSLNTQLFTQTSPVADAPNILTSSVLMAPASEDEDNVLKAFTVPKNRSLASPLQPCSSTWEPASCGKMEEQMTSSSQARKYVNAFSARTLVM
Chain of Nuclear receptor subfamily 4 group A member 2 (Homo sapiens) (P43354 whole entry, looked up, the tested form may be a part): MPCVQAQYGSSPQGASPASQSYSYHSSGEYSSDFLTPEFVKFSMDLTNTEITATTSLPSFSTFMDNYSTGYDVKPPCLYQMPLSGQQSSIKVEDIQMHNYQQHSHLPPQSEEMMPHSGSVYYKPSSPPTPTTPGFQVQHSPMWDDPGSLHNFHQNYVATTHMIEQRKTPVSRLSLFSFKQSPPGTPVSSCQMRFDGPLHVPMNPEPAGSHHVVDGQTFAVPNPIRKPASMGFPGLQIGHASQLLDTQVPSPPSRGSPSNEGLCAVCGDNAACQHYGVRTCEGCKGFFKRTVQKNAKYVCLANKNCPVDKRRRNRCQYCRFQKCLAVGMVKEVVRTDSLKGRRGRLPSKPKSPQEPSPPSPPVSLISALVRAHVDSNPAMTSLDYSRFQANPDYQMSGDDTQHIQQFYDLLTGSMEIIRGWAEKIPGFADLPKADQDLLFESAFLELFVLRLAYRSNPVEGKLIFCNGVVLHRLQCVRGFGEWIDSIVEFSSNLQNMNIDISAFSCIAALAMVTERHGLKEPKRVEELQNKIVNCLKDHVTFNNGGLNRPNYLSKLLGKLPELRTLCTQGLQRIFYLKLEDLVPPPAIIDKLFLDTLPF

With `OC(Cc1ccccc1Cl)(Cn1[nH]cnc1=S)C1(Cl)CC1` (stereo not given), the compound was classed as inactive in assay [1], in [4], in assay [5], in [6], in [7] and in assay [8]. The outcome in assay [9], in assay [10] and in assay [11] was inactive. Moreover, the AC50 in assay [2] was 5.83 µM (active); in [3] it was 100 µM (active).

Turning to `Cc1ccccc1OP(=O)(Oc1ccccc1C)Oc1ccccc1C`, the call in [1], in [12], in [4], in [5], in assay [13] and in assay [6] was inactive. Besides, the compound was called inactive in assay [7], in assay [14], in [15], in assay [8], in [9] and in assay [10]. Besides, the compound was called inactive in [11]. The AC50 in assay [2] is 1.3 µM (active); in [3], 56.1 µM (active).

Regarding `Nc1c(Oc2ccccc2)cc(O)c2c1C(=O)c1ccccc1C2=O`, the result in [1], in assay [3], in assay [5], in assay [16], in [14] and in assay [17] was inactive. Also, the result in assay [18], in assay [15], in assay [19], in assay [8], in assay [9] and in assay [10] was inactive. Also, the call in [11] was inactive. Further, the AC50 in [2] was 7.82 µM (active).

As for `c1csc(-c2ccc(-c3cccs3)s2)c1`, the concentration at half-maximal activity (AC50) is 6.62 µM (active) in assay [1], 4.23 µM (active) in assay [2], 2.54 µM (active) in assay [3] and 3.59 µM (active) in assay [19]. The compound was called inactive in [5], in [6], in assay [7], in assay [14], in [17] and in assay [15]. Further, the compound was classed as inactive in [8], in [9], in [10] and in [11].

Regarding `CC(C)(C)c1ccc(CCOc2ncnc3ccccc23)cc1`, the outcome in assay [1], in assay [2], in assay [3], in assay [5], in assay [6] and in [14] was inactive. Also, the compound was called inactive in assay [15], in assay [8], in [9], in [10] and in assay [11].
